Assay [1] addresses Calcium and integrin-binding protein 1 (Homo sapiens) (UniProt Q99828). The assay is described as follows: Primary qHTS for Identification of Calcium Integrin Binding Protein 1 (CIB1) Competitor (AID 1508620).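 Also: GST tagged CIB1 binding a fluorescein labelled alphaIIb integrin peptide tracer; top concentration of the series differs between compounds.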 The method, boiled down:
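Fluorescence polarization competition: GST-tagged CIB1 (1 uM final) preincubated with compound 15 min at room temperature, then FITC-labelled alphaIIb peptide (100 nM final) added. After 15 min at room temperature, polarization read at Ex 480/Em 540.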
A general note: In qHTS, concentration-response curves come from the screen itself.

A short description of assay [2]: Primary qHTS for small molecule stabilizers of the endoplasmic reticulum resident proteome: Secreted ER Calcium Modulated Protein (SERCaMP) assay (AID 1508630). The procedure, abridged: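 GLuc-SERCaMP-expressing SH-SY5Y cells, pretreated 16 h with compound, are challenged with thapsigargin to empty ER calcium stores; after 4 h, coelenterazine is added directly to the medium and luminescence is imaged.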

Assay [3] has as its target Cytochrome P450 2D6 (Homo sapiens) (UniProt P10635). Briefly: Cytochrome P450 family 2 subfamily D member 6 (CYP2D6) small molecule antagonists: luciferase biochemical (cell-free) qHTS assay (AID 1645840; active = well fitted curve in the direction sought with a large enough effect in the repeat runs; an effect the other way counts as inactive or inconclusive; also: nearly all actives have a fitted effect of over 55% in size; also: potency is read from the fitted curve at half-maximal effect). The method, boiled down: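 P450-Glo luminescent screen: recombinant CYP2D6 enzyme–proluciferin substrate mix preincubated with compound 10 min at room temperature, then NADPH regeneration added for 1 h at room temperature. Detection reagent added for 20 min; luciferin light read as relative luminescence units.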

Assay [4] concerns the target Cytochrome P450 2C9 (Homo sapiens) (UniProt P11712). Briefly: Cytochrome P450 family 2 subfamily C member 9 (CYP2C9) small molecule antagonists: luciferase biochemical (cell-free) qHTS assay (AID 1645842; active = well fitted curve in the direction sought with a large enough effect in the repeat runs; an effect the other way counts as inactive or inconclusive; also: nearly all actives have a fitted effect of over 55% in size; also: potency is read from the fitted curve at half-maximal effect). The method, boiled down:
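Luminescence, after 20 min with luciferin detection reagent, reflected CYP2C9 turnover during a 1 h NADPH-driven reaction at 37C. Enzyme-substrate mix contained 0.4% bovine serum albumin and was preincubated with compound 10 min at room temperature.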

Assay [5] in a line: Primary qHTS for inhibitors of nuclear receptor binding SET domain protein 2 (NSD2) in an isogenic RCH-ACV NSD2 p.E1099K mutant (9B) (AID 1645876). Also: nearly all actives have a fitted effect of over 70% in size. Also: potency is read from the fitted curve at half-maximal effect.
The target of assay [6] is N-terminal Xaa-Pro-Lys N-methyltransferase 1 (Homo sapiens) (UniProt Q9BV86). The assay is described as follows: Confirmatory qHTS for Inhibitors of N-terminal methyltransferase 1 (NTMT1): MTaseGlo Assay (AID 1645874). Also: potency is read from the fitted curve at half-maximal effect; nearly all actives have a fitted effect of over 65% in size. The method, boiled down: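 Compounds are incubated with 125 nM NTMT1 and 100 uM SAM for 15 min before the SPKRIA peptide (1 uM) starts a 30 min room-temperature methylation. SAH is measured by coupled luciferase luminescence and curves fitted to a Hill equation.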

Structures are written as SMILES. Values joined by “and” are separate entries in the source; they are usually repeats but may differ in a detail not shown here. Equal values may be shown once. Results filed as inconclusive are left out. Active and inactive are the calls of the source. Unless noted, calls follow the shape of the dose curve; as a rule, active = well fitted curve in the direction sought with a large enough effect; inconclusive = small, poorly fitted or top-dose-only effect, or another doubt; inactive = no such curve, though single readings can be large; an effect the other way counts as inactive or inconclusive.

Cytochrome P450 2C9 (Homo sapiens), sequence (P11712 whole entry, looked up): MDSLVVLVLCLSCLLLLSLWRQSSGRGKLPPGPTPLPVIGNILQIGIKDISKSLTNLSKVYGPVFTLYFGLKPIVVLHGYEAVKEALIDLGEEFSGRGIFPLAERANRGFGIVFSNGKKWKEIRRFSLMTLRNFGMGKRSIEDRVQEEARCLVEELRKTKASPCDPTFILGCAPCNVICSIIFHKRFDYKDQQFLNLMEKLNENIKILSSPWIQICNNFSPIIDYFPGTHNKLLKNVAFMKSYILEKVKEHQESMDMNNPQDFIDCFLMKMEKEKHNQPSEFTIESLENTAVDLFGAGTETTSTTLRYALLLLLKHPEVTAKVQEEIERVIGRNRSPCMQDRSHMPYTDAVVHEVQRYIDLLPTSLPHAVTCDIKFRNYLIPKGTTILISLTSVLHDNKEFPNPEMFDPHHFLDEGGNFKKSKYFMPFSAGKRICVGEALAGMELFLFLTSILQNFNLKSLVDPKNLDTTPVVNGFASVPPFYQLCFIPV
Calcium and integrin-binding protein 1 (Homo sapiens), sequence (Q99828 whole entry, looked up): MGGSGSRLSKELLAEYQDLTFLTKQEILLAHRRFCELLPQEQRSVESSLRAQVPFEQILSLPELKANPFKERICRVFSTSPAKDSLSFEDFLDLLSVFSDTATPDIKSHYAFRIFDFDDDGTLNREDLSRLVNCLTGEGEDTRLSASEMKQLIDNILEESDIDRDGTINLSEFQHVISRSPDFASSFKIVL
Cytochrome P450 2D6 (Homo sapiens), sequence (P10635 whole entry, looked up): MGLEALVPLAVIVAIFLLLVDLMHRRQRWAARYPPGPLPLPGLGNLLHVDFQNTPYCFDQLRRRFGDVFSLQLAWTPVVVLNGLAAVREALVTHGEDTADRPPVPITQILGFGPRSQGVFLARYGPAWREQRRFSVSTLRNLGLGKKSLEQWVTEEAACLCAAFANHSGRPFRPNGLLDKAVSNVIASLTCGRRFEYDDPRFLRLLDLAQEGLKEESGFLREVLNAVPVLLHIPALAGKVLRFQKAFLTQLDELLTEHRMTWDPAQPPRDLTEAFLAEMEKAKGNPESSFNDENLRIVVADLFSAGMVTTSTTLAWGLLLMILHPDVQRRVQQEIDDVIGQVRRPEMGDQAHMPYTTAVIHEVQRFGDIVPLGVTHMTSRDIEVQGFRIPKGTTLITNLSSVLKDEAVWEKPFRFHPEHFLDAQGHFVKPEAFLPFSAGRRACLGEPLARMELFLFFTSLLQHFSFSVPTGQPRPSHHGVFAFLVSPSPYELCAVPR
N-terminal Xaa-Pro-Lys N-methyltransferase 1 (Homo sapiens), sequence (Q9BV86 whole entry, looked up): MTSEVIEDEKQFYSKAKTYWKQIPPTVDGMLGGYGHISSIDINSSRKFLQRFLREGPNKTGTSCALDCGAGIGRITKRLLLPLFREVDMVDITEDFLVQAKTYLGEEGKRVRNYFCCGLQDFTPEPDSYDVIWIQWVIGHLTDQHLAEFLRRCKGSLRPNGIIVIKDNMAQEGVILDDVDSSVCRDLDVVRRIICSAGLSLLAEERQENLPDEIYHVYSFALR

For `NS(=O)(=O)c1ccc(Nc2nc(OCC3CCCCC3)c3[nH]cnc3n2)cc1`, the Potency result in assay [1] and in assay [2] was “inactive” throughout. For the same compound, the Potency in assay [3] is 19 µM (active); in assay [4], 26.8 µM (active); in assay [5], 13.2 µM (active).
Take `CCOC(=O)N1c2ccc(C(F)(F)F)cc2[C@@H](N(Cc2cc(C(F)(F)F)cc(C(F)(F)F)c2)C(=O)OC)C[C@H]1CC`: the Potency result in assay [1], in assay [2], in assay [3], in assay [4] and in assay [5] was “inactive” each time.
On to `Cc1ccc2c(c1)c1c(n2CCc2ccc(C)nc2)CCN(C)C1`, for which the Potency entry in assay [1] and in assay [2] was “inactive” each time. Besides, the Potency in assay [3] is 8.49 µM (active); in assay [4], 10.7 µM (active); in assay [5] it was 14.5 µM (active).
Regarding `Fc1ccc(CNc2ncnc3ccc(F)cc23)cc1`, the Potency result in assay [1] and in assay [2] was “inactive” in each case. The Potency in assay [3] was 16.9 µM (active); in assay [4], 8.49 µM (active).
Regarding `O=C(c1ccc(F)c(F)c1Nc1ccc(I)cc1F)N1CC(O)([C@H]2CCCCN2)C1`, the Potency entry in assay [1], in assay [2] and in assay [4] was “inactive” in each case. The Potency in assay [3] is 3.01 µM (active).
Regarding `O=C(Nc1cccc(C(F)(F)F)c1)Nc1cc(S(=O)(=O)NC2CC2)ccc1-c1ccsc1`, the Potency entry in assay [1] and in assay [2] was “inactive” throughout. For the same compound, the values for the Potency in assay [3], in assay [4] and in assay [5] were 5.35 µM (active), 3.38 µM (active) and 23.5 µM (active), respectively.
For `c1ccc(-c2oc3ncnc(NC[C@@H]4CCCO4)c3c2-c2ccccc2)cc1`, the Potency entry in assay [1], in assay [2] and in assay [5] was “inactive” each time. Moreover, the Potency in assay [3] is 10.7 µM (active); in assay [4] it was 7.56 µM (active); in assay [6] it was 8.91 µM (active).
Turning to `CCCCn1c(=O)n(Cc2ccccc2F)c(=O)c2[nH]c(Cc3ccc(NC(C)=O)cc3)nc21`, the Potency entry in assay [1], in assay [2] and in assay [5] was “inactive” in each case. In addition, the Potency in assay [4] was 6.01 µM (active).
Turning to `CNC1CCC(N(Cc2cccc(-c3ccncc3)c2)C(=O)c2sc3ccccc3c2Cl)CC1` (stereo not drawn), the Potency entry in assay [1] and in assay [2] was “inactive” throughout. The Potency was 4.25 µM (active) in assay [3]; 10.7 µM (active) in assay [4]; 5.15 µM (active) and 9.34 µM (active) in assay [5].

(Values after PubChem BioAssay (NCATS).)
